The supplement of paper PMC6897291
Where a name gives a salt, the structure may show the parent alone.

Columns and labels:
[1] = tested on: U-2932; experiment: growth inhibition by drug alone (1 - RLU/untreated control) (fraction); higher = stronger inhibition; details: 177Lu-lilotomab satetraxetan 0 ug/ml
Procedure, shortened: (§1)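 A radiolabelled anti-CD37 antibody conjugate (~600 MBq/mg) was applied for 18 h at 0.5 µg/ml to RIVA and 1 µg/ml to U-2932 cells, with untreated cells run alongside. All cells were washed and seeded at 3,000 cells/well onto library-printed plates at 10/100 nM (RIVA) or 10/1,000 nM (U-2932). Growth inhibition was based on RealTime-Glo luminescence compared with untreated no-drug wells. Daily reads began on day 3 after 1 h at 37°C, with each value being 1 − RLU/mean of the 48 such wells on that plate.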

[2] = tested on: RIVA; experiment: as above; details: 177Lu-lilotomab satetraxetan 0 ug/ml
Procedure, shortened: as §1

[3] = tested on: U-2932; experiment: growth inhibition by drug plus 177Lu-lilotomab satetraxetan (1 - RLU/untreated control) (fraction); higher = stronger inhibition; details: 177Lu-lilotomab satetraxetan 1 ug/ml
Procedure, shortened: as §1

[4] = tested on: RIVA; experiment: as above; details: 177Lu-lilotomab satetraxetan 0.5 ug/ml
Procedure, shortened: as §1

| Structure (SMILES) | growth inhibition by drug alone ([1]; 10 nM, time (day): 3) | growth inhibition by drug alone ([1]; 10 nM, time (day): 4) | growth inhibition by drug alone ([1]; 10 nM, time (day): 5) | growth inhibition by drug alone ([1]; 10 nM, time (day): 6) | growth inhibition by drug alone ([1]; 1000 nM, time (day): 3) | growth inhibition by drug alone ([1]; 1000 nM, time (day): 4) | growth inhibition by drug alone ([1]; 1000 nM, time (day): 5) | growth inhibition by drug alone ([1]; 1000 nM, time (day): 6) | growth inhibition by drug alone ([2]; 10 nM, time (day): 3) | growth inhibition by drug alone ([2]; 10 nM, time (day): 4) | growth inhibition by drug alone ([2]; 10 nM, time (day): 5) | growth inhibition by drug alone ([2]; 10 nM, time (day): 6) | growth inhibition by drug alone ([2]; 100 nM, time (day): 3) | growth inhibition by drug alone ([2]; 100 nM, time (day): 4) | growth inhibition by drug alone ([2]; 100 nM, time (day): 5) | growth inhibition by drug alone ([2]; 100 nM, time (day): 6) | growth inhibition by drug plus 177Lu-lilotomab satetraxetan ([3]; 10 nM, time (day): 3) | growth inhibition by drug plus 177Lu-lilotomab satetraxetan ([3]; 10 nM, time (day): 4) | growth inhibition by drug plus 177Lu-lilotomab satetraxetan ([3]; 10 nM, time (day): 5) | growth inhibition by drug plus 177Lu-lilotomab satetraxetan ([3]; 10 nM, time (day): 6) | growth inhibition by drug plus 177Lu-lilotomab satetraxetan ([3]; 1000 nM, time (day): 3) | growth inhibition by drug plus 177Lu-lilotomab satetraxetan ([3]; 1000 nM, time (day): 4) | growth inhibition by drug plus 177Lu-lilotomab satetraxetan ([3]; 1000 nM, time (day): 5) | growth inhibition by drug plus 177Lu-lilotomab satetraxetan ([3]; 1000 nM, time (day): 6) | growth inhibition by drug plus 177Lu-lilotomab satetraxetan ([4]; 10 nM, time (day): 3) | growth inhibition by drug plus 177Lu-lilotomab satetraxetan ([4]; 10 nM, time (day): 4) | growth inhibition by drug plus 177Lu-lilotomab satetraxetan ([4]; 10 nM, time (day): 5) | growth inhibition by drug plus 177Lu-lilotomab satetraxetan ([4]; 10 nM, time (day): 6) | growth inhibition by drug plus 177Lu-lilotomab satetraxetan ([4]; 100 nM, time (day): 3) | growth inhibition by drug plus 177Lu-lilotomab satetraxetan ([4]; 100 nM, time (day): 4) | growth inhibition by drug plus 177Lu-lilotomab satetraxetan ([4]; 100 nM, time (day): 5) | growth inhibition by drug plus 177Lu-lilotomab satetraxetan ([4]; 100 nM, time (day): 6) |
| --- | --- | --- | --- | --- | --- | --- | --- | --- | --- | --- | --- | --- | --- | --- | --- | --- | --- | --- | --- | --- | --- | --- | --- | --- | --- | --- | --- | --- | --- | --- | --- | --- |
| CCC(=O)N1CCN(c2ccc(-n3c(=O)ccc4cnc5ccc(-c6cnc7ccccc7c6)cc5c43)cc2C(F)(F)F)CC1 [Torin 1] | 0.203 | 0.128 | 0.0048 | -0.022 | 0.9 | 0.883 | 0.866 | 0.87 | 0.0288 | 0.0386 | -0.0391 | -0.398 | 0.409 | 0.37 | 0.289 | 0.104 | 0.168 | 0.161 | 0.208 | 0.242 | 0.904 | 0.878 | 0.875 | 0.879 | 0.556 | 0.599 | 0.631 | 0.621 | 0.595 | 0.604 | 0.565 | 0.531 |
| O=c1[nH]cc(F)c(=O)[nH]1 [Adrucil (Fluorouracil)] | 0.0617 | 0.0194 | 0.0184 | -0.211 | 0.0564 | 0.0179 | 0.00587 | -0.153 | -0.0691 | -0.144 | -0.384 | -0.72 | -0.6 | -0.481 | -0.493 | -0.619 | -0.0549 | 0.00352 | 0.0517 | 0.0335 | 0.0514 | 0.0854 | 0.184 | 0.275 | 0.421 | 0.521 | 0.54 | 0.555 | 0.398 | 0.483 | 0.493 | 0.512 |
| COC1=CC(c2cc3ccccc3[nH]2)=N/C1=C\c1[nH]c(C)cc1C [Obatoclax mesylate (GX15-070)] | 0.114 | 0.0688 | -0.0597 | -0.127 | 0.123 | 0.0924 | 0.0457 | -0.0101 | 0.00951 | 0.024 | -0.054 | -0.371 | -0.444 | -0.248 | -0.309 | -0.6 | 0.00229 | 0.0671 | 0.129 | 0.144 | 0.143 | 0.163 | 0.242 | 0.343 | 0.479 | 0.58 | 0.604 | 0.618 | 0.201 | 0.411 | 0.412 | 0.435 |
| CCOc1ccc(Nc2nc(-c3c(C)nc4ccccn34)cs2)cc1 | 0.225 | 0.209 | 0.0949 | 0.0852 | 0.961 | 0.972 | 0.979 | 0.982 | 0.0293 | 0.0644 | -0.0241 | -0.237 | 0.931 | 0.948 | 0.951 | 0.952 | 0.151 | 0.185 | 0.267 | 0.311 | 0.968 | 0.978 | 0.983 | 0.987 | 0.559 | 0.602 | 0.61 | 0.62 | 0.945 | 0.965 | 0.97 | 0.973 |
| CC1(CN2CCC(n3c(=O)[nH]c4ccccc43)CC2)OCc2ccccc2-n2cccc21 (centres undefined) | -0.00689 | -0.027 | -0.0586 | -0.0906 | -0.241 | -0.0399 | -0.126 | -0.115 | -0.0853 | -0.102 | -0.143 | -0.225 | -0.307 | -0.303 | -0.319 | -0.374 | -0.0386 | 0.0346 | 0.0781 | 0.0987 | -0.0292 | 0.0476 | 0.0675 | 0.175 | 0.576 | 0.59 | 0.612 | 0.612 | 0.521 | 0.568 | 0.6 | 0.609 |
| COc1ccccc1OCC(O)CN1CCN(CC(=O)Nc2c(C)cccc2C)CC1 (centres undefined) [Ranolazine (Ranexa)] | 0.0363 | 0.0222 | -0.0749 | -0.119 | -0.0415 | -0.0106 | -0.0786 | -0.23 | 0.0348 | -0.0338 | -0.102 | -0.328 | -0.11 | -0.146 | -0.161 | -0.223 | -0.0197 | 0.00637 | 0.00274 | 0.118 | -0.0847 | 8.82e-05 | -0.0142 | -0.000571 | 0.412 | 0.527 | 0.544 | 0.551 | 0.294 | 0.438 | 0.446 | 0.418 |
| O=C(O)CC[C@H]1CC[C@@](c2cc(F)ccc2F)(S(=O)(=O)c2ccc(Cl)cc2)CC1 | 0.105 | 0.0715 | -0.0926 | -0.0883 | 0.0344 | 0.041 | -0.0603 | -0.0323 | 0.072 | 0.0162 | -0.0366 | -0.42 | -0.186 | -0.2 | -0.179 | -0.202 | 0.00844 | 0.0724 | 0.123 | 0.147 | 0.000893 | 0.0697 | 0.0856 | 0.142 | 0.613 | 0.631 | 0.645 | 0.643 | 0.453 | 0.522 | 0.543 | 0.556 |
